# This is a sample that favours compounds with a hit; in the whole collection about 3.2% have one here.
# CDK5 inh = CDK5/p35 (human) kinase inhibition | AID 488839 | hit rate 0.01% among 330,000 | inhibition, % at 10 µM | Recombinant CDK5/p35, ADP-Glo luminescence, 60 min;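 active = highest replicate inhibition of at least 50% and at least 75% of replicates reaching 50%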;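 note: plate controls were DMSO neutral control for no effect and GW8510 at 10 µM for full effect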
# dFosB act = mouse delta FosB homodimer activation; purified delta FosB, TAMRA-CDK5 oligo fluorescence polarization; percent of positive-control signal above neutral wells; activation, % at 25 µM; hit rate 0.99% among 340,000; AID 493131;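 active = mean activation above about 17%, with every replicate also reaching it, limit read from the data, passing the limit was not always enough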
# Target sequence (P13346 whole entry, looked up): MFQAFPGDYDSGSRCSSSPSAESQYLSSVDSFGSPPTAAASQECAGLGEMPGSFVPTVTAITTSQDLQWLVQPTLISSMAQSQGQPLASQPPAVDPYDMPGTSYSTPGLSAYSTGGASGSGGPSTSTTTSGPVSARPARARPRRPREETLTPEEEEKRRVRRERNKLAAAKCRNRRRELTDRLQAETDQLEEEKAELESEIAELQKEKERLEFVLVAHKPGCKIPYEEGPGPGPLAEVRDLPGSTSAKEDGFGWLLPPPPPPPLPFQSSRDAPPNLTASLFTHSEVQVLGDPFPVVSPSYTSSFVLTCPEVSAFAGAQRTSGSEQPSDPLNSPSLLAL
# Dyrk1A ADPGlo = Dyrk1A (rat) kinase inhibition; hit rate 0.43% among 310,000; ADP-Glo luminescence, NFATc1 peptide; inhibition, % at 12.5 µM; AID 504441; in the data active = inhibition above about 50%;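 note: plate controls were vehicle with enzyme for no effect and no enzyme for full effect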
# esBAF inh = SWI/SNF esBAF complex inhibition; mouse ES cells, Bmi1-luciferase knock-in reporter, 24 h; 100% = twice the neutral-well signal; AID 602393; hit rate 2% among 350,000; reporter increase, % at 12.5 µM; in the data active = activation above about 40%;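 note: 0% = median of the plate's neutral control wells and 100% = double that signal; a rise in the Bmi1 reporter signal indicates esBAF inhibition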
# Rtt109 Vps75 = inhibitors of Candida albicans Rtt109/Vps75 histone acetyltransferase; Q5AAJ8; purified Rtt109/Vps75, ThioGlo CoA-SH fluorescence, 4 h; inhibition, % at 34.9 µM; hit rate 0.16% among 330,000; AID 540336;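 active = inhibition of at least 50% in every replicate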
# Target sequence (Q5AAJ8 whole entry, looked up): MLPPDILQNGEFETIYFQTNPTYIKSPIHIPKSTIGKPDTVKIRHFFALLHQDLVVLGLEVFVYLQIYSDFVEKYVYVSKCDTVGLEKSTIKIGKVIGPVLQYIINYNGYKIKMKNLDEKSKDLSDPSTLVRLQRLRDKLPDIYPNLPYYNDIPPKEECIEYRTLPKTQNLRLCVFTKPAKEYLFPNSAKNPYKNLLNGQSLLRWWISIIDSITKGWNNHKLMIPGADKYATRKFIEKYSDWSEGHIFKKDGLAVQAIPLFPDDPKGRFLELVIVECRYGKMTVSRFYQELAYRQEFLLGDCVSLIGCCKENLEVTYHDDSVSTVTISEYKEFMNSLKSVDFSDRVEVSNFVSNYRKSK
# SMARCA2 activ = increases SMARCA2 function in MMTV reporter cells; MG213 cells, MMTV-luciferase reporter, dexamethasone, overnight; activation, % at 9.1 µM; hit rate 1% among 370,000; AID 652017; in the data active = activation above about 7.8%;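 note: 0% = vehicle wells and 100% = reference activator wells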
# esBAF Ring1 qPCR = confirmation of esBAF inhibitors: Ring1 de-repression in mouse ESCs. fold change at 33 µM. shares compounds with esBAF inh. 550 tested, under 10 active. mouse ESC E14, Ring1 mRNA RT-qPCR fold change;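 active = Ring1 gene expression raised more than 2-fold over untreated cells in both replicates at either tested dose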;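 note: Ring1 transcript normalised to actin housekeeping signal by TaqMan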
# Fgf4 repress = esBAF inhibition confirmed by Fgf4 repression; Fgf4 expression fold change at 33 µM; shares compounds with esBAF inh; AID 743177; mouse ESC E14, Fgf4 mRNA qPCR fold change; stronger effect = lower value; hit rate 4% among 550;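 active = Fgf4 expression under 0.8 fold of control in both repeat measurements at one or both tested doses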;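 note: Fgf4 transcript normalised to actin in duplex TaqMan qPCR; cells exposed to compound for 24 h before lysis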
# Bmi1 derepress = confirmation of esBAF inhibitors: Bmi1 de-repression in mouse ESCs; shares compounds with esBAF inh; mouse ESE14 ES cells, Bmi1 mRNA qPCR fold; stronger effect = higher value; fold change at 33 µM; AID 743180; 550 tested, under 10 active;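 active = Bmi1 expression fold change above 6 at either tested concentration, seen in replicate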;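 note: higher fold means more Bmi1 de-repression and stronger esBAF inhibition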
# A549 cytotox = A549 cell cytotoxicity; shares compounds with esBAF inh; plate reader; cell viability change % (negative = cytotoxic), % at 25 µM, hits read low; 550 tested, under 10 active; call rule not given here
# HepG2 cytotox SP = cytotoxicity in HepG2 cells. shares compounds with esBAF inh. plate reader; stronger effect = lower value. activity change, negative = inhibition, % at 25 µM. hit rate 4% among 550. AID 743189; in the data active = activity change below about -50%
# HEK293 tox SP = HEK293 cell cytotoxicity at single point; AID 743190; hit rate 3% among 550; plate reader; shares compounds with esBAF inh; activity change, negative = inhibition, % at 25 µM, hits read low; in the data active = activity change below about -38%, passing the limit was not always enough
# SMARCA2 conf = confirmation of SMARCA2 (BRM) function activators; shares compounds with SMARCA2 activ; MG213 cells, MMTV-luciferase with dexamethasone, luminescence, overnight; MG213 cells expressing E1A, Rb sequestered; DMSO wells 0%, reference activator 100%; activation, % at 9.1 µM; hit rate 30% among 3,500; AID 652260;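 active = activation above its plate's cutoff, the mean activation of tested wells plus 3 SD, cut at about 7.9% in these data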
# GAL4-VP16 Luc = GAL4-VP16 reporter activation counter-screen | shares compounds with SMARCA2 activ | HEK293 GAL4-VP16 pG5luc reporter, luciferase luminescence; scaled: DMSO wells 0%, SAHA wells 100% | activation, % at 9.1 µM | hit rate 41% among 3,500 | AID 686939;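 active = activation above the solvent-only control well mean plus 3 SD, averaged across control plates, cut at about 5.2% in these data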
# Active calls of the source: *; nt = not tested or not shown.
SMILES,CDK5 inh,dFosB act,Dyrk1A ADPGlo,esBAF inh,Rtt109 Vps75,SMARCA2 activ,SMARCA2 conf,GAL4-VP16 Luc,others
CCOC(=O)c1c(C)[nH]c(C(=O)C(C)N2CCCC2)c1C (stereo not given),0.1,-4.8,-6.3,nt,-2.5,8.4*,0.3,0.9,
COc1cccc(-c2ccc3n(c2=O)C[C@@H]2[C@@H](CO)[C@H](C(=O)O)[C@H]3N2Cc2ccccc2F)c1,nt,nt,nt,1.8,nt,nt,nt,nt,
COc1cccc(-c2ccc3n(c2=O)C[C@H]2[C@H](CO)[C@@H](C(=O)O)[C@@H]3N2Cc2ccccc2F)c1,nt,nt,nt,2.4,nt,nt,nt,nt,
CCOC(=O)c1c(C)[nH]c(C(=O)C(Cc2ccccc2)N(C)C)c1C (stereo not given),0.2,-12.3,1.8,15.0,-6.7,2.8,nt,nt,
COC(=O)[C@@H]1[C@@H](CO)[C@@H]2Cn3c(ccc(C4=CCCCC4)c3=O)[C@H]1N2C(=O)CC1CC1,nt,nt,nt,-0.8,nt,nt,nt,nt,
CCCCCn1c(=O)c(C(=O)Nc2ccccc2Cl)c(O)c2ccccc21,-1.5,-5.8,nt,99.5*,2.0,-1.7,nt,nt,esBAF Ring1 qPCR=1.22;Fgf4 repress=0.959;Bmi1 derepress=1.16;A549 cytotox=3.6;HepG2 cytotox SP=-23.0;HEK293 tox SP=-15.3
O=C(Cc1cccnc1)N1CCCCN2[C@H](C1)[C@H](c1ccc(C#CC3CCCC3)cc1)[C@@H]2CO,nt,nt,nt,-0.1,nt,nt,nt,nt,
Cc1ccccc1NC(=S)NC(NC(=O)CF)C(Cl)(Cl)Cl (stereo not given),0.6,-11.5,-6.5,nt,-2.0,9.2*,2.8,-0.8,
NC(Cc1ccccc1)c1csc(Nc2ccccn2)n1 (stereo not given),nt,nt,nt,nt,nt,13.1*,8.2*,-0.2,
COC(=O)[C@H]1[C@H](CO)[C@H]2Cn3c(ccc(-c4cccnc4)c3=O)[C@@H]1N2CCc1ccccc1,nt,nt,nt,2.4,nt,nt,nt,nt,
Fc1cccc(F)c1-c1nc(-c2ccc(Cl)cc2)no1,-0.4,5.7,1.8,64.4*,-22.4,8.2*,13.2*,2.9,
COc1ccc(C#Cc2ccc([C@H]3[C@@H](CO)N4CCCCN(C(=O)Cc5ccccc5)C[C@H]34)cc2)cc1,nt,nt,nt,5.9,nt,nt,nt,nt,
CC(C)CC#Cc1ccc([C@@H]2[C@@H](CO)N3CCCCN(C(=O)Cc4ccccn4)C[C@H]23)cc1,nt,nt,nt,4.2,nt,nt,nt,nt,
CCCCCCC(=O)N/N=C/c1c(O)n(CCc2ccccc2)c(=O)[nH]c1=O,1.1,-7.9,5.2,-3.1,7.3,8.7*,-0.2,-0.4,
CN(C)C(=O)Oc1cccc(-c2cn3cc(Cl)ccc3n2)c1,1.1,-13.4,7.8,37.6,-8.0,26.3*,17.5*,6.3*,
CC=Cc1ccc2n(c1=O)C[C@@H]1[C@@H](CO)[C@H](C(=O)OC)[C@H]2N1C(=O)CC1CC1 (mixture of isomers),nt,nt,nt,-6.9,nt,nt,nt,nt,
CC=Cc1ccc2n(c1=O)C[C@@H]1[C@@H](CO)[C@H](C(=O)OC)[C@H]2N1CC1CCOCC1 (mixture of isomers),nt,nt,nt,6.1,nt,nt,nt,nt,
COc1cc2nc(CN3CC=C(c4ccccc4)CC3)[nH]c(=O)c2cc1OC,0.2,-10.8,1.3,-6.9,-5.3,14.4*,7.0,-1.2,
COc1ccc(C#Cc2ccc([C@@H]3[C@@H](CO)N4CCCCN(C(=O)Cc5ccccc5)C[C@@H]34)cc2)cc1,nt,nt,nt,8.7,nt,nt,nt,nt,
CN(C)P(=O)(C(Cl)=C(N1CCCCC1)N1CCCCC1)N(C)C,2.7,6.0,-5.7,-4.6,-1.8,18.7*,39.5*,-1.7,
COc1cc(C)c(CN2CC=C(c3ccc(F)cc3)CC2)cc1C,0.9,-2.1,3.1,9.4,1.0,-1.7,nt,nt,
CC1CCCN(CC(=O)c2ccc(Cl)c(Cl)c2)C1 (stereo not given),-0.5,-8.2,0.7,nt,0.4,-1.1,nt,nt,
O=C(Cc1cccnc1)N1CCCCN2[C@H](CO)[C@@H](c3ccc(C#CC4CCCC4)cc3)[C@H]2C1,nt,nt,nt,-9.8,nt,nt,nt,nt,
COc1ccc(CN2Cc3cc(-c4ccccc4)ccc3-n3nncc3C2)cc1,nt,nt,nt,-3.8,nt,-5.6,nt,nt,
Cc1cc2c(cc1C)NP(=S)(c1ccccc1)N2,-0.1,-7.2,0.3,39.3,5.2,9.3*,6.3,8.3*,
SMILES,CDK5 inh,dFosB act,Dyrk1A ADPGlo,esBAF inh,Rtt109 Vps75,SMARCA2 activ,SMARCA2 conf,GAL4-VP16 Luc,others
CN/C=C(/Cl)P(=O)(OC(C)C)OC(C)C,-0.4,8.1,-10.7,nt,8.2,8.0*,3.8,-0.9,
COc1ccc(-n2c(-c3ccc(C)cc3)nc3ccccc3c2=O)cc1,-0.3,-13.2,2.6,nt,-8.4,1.6,nt,nt,
CC1CCN(CC(=O)c2ccc3c(c2)OCCO3)CC1,1.6,3.3,nt,3.7,8.7,8.0*,7.2,9.6*,
O=C(c1cc(S(=O)(=O)N2CCCCC2)ccc1F)N1CCC2(CC1)OCCO2,-5.6,-0.7,-8.5,-4.9,-3.0,8.1*,-4.9,0.3,
COc1ccc(-c2nc3ccccc3c(=O)o2)cc1,-1.8,-13.1,3.0,49.8*,2.2,9.8*,8.7*,7.4*,
COc1ccc(CN2Cc3cc(-c4ccc(OC)cc4)ccc3-n3nncc3C2)cc1,nt,nt,nt,23.2,nt,8.0*,2.3,1.7,
O=c1[nH]c(=S)[nH]c(O)c1N=Nc1ccc(SC(F)F)cc1,1.4,0.2,-9.0,-37.5,-2.8,11.1*,12.0*,10.0*,
C[C@@H]1CN([C@@H](C)CO)C(=O)CCCn2cc(nn2)CO[C@@H]1CN(C)C(=O)Oc1ccc2ccccc2c1,nt,nt,nt,5.2,nt,nt,nt,nt,
NC(Cc1ccc(Cl)cc1)c1csc(Nc2ccccn2)n1 (stereo not given),nt,nt,nt,-1.7,nt,-4.1,nt,nt,

# Compound activity: PubChem BioAssay, several laboratories
